Source: PubChem BioAssay (Tox21)
Records with an inconclusive call do not appear. Calls of active or inactive are those of the source. Unless noted, the call rests on the fitted dose curve.

Assays:
[1] = Nuclear factor erythroid 2-related factor 2/antioxidant responsive element (Nrf2/ARE) small molecule agonists: qHTS cell viability counter screen in human keratinocytes (AID 1919968; active means well fitted curve in the direction sought with a large enough effect in the repeat runs; an effect the other way counts as inactive or inconclusive; further: nearly all actives have a fitted effect of over 55% in size; further: potency means the concentration at half of the fitted maximal effect)
Method in brief: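 CellTiter-Fluor fluorescence, read 1 h after reagent, gave viability in the same wells as the ARE-luciferase assay. KeratinoSens cells (1,500/well) had 23 h compound exposure at 37 C/5% CO2 following 5 h plating.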

[2] = target: Gonadotropin-releasing hormone receptor (Homo sapiens) (UniProt P30968); experiment: Human gonadotropin-releasing hormone receptor (GnRHR) small molecule agonists, calcium flux assay in GnRHR-HEK293 cells (AID 1920063); further: nearly all actives have a fitted effect of over 35% in size
Method in brief: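 Agonist mode: compounds at 15 concentrations, in triplicate, went onto calcium dye-loaded GnRHR-HEK293 cells. Intracellular calcium was then followed as 480/540 nm fluorescence at 1 s intervals over 3 min.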

[3] = target: KiSS-1 receptor (Homo sapiens) (UniProt Q969F8); experiment: Human kisspeptin (KISS1R) small molecule agonists, calcium flux assay in KISS1R-HEK293 cells (AID 1920064; active means well fitted curve in the direction sought with a large enough effect in the repeat runs; an effect the other way counts as inactive or inconclusive)
Method in brief: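 Agonist mode: intracellular calcium rise tracked at 1 s intervals over 3 min (480/540 nm) immediately after compound addition to dye-loaded KISS1R-HEK293 stable cells. Each compound tested at 15 concentrations in triplicate.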

[4] = G protein-coupled receptor (GPCR) small molecule agonists, calcium flux assay: HEK293 wild type cell line counter screen (AID 1920065)
Method in brief: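 Calcium flux counter screen: compound added in agonist mode at 15 concentrations in triplicate to dye-loaded parental HEK293 cells. Fluorescence (480/540) read kinetically for 3 min; ATP served as positive control.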

[5] = p53 small molecule agonists, cell-based qHTS assay with human liver microsomes: qHTS cell viability counter screen (AID 1963579); further: nearly all actives have a fitted effect of over 45% in size
Method in brief: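 Metabolically activated exposure: compounds, human liver microsomes and NADPH (0.5 mg/mL final apiece) were added to p53RE-bla cells seeded 5 h earlier, left 16 h at 37 C, and then assessed for viability by CellTiter-Glo luminescence.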

[6] = p53 small molecule agonists, cell-based qHTS assay: qHTS cell viability counter screen (AID 1963581); further: nearly all actives have a fitted effect of over 45% in size; further: potency means the concentration at half of the fitted maximal effect
Method in brief: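 Counter screen read by CellTiter-Glo luminescence (ATP content, 30 min at room temperature), run in the same wells as the beta-lactamase reporter read. HCT-116 p53RE-bla cells saw compounds for 16 h at 37 C.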

[7] = target: 5-hydroxytryptamine receptor 2A (Homo sapiens) (UniProt P28223); experiment: 5-hydroxytryptamine receptor 2A (HTR2A) small molecule antagonists, cell-based qHTS assay (AID 1963586); further: nearly all actives have a fitted effect of over 45% in size
Method in brief: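 CHO cells stably expressing human HTR2A were plated for 18 h at 37 C, then loaded with calcium dye for 1 h. Compounds were preincubated 5 min at room temperature before DOI (4 nM solution) was added. Kinetic fluorescence was read for 3 min.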

[8] = target: 5-hydroxytryptamine receptor 2A (Homo sapiens) (UniProt P28223); experiment: 5-hydroxytryptamine receptor 2A (HTR2A) small molecule agonists, cell-based qHTS assay (AID 1963587); further: nearly all actives have a fitted effect of over 30% in size
Method in brief: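 HTR2A-CHO cells, plated 18 h at 37 C/5% CO2, dye-loaded 1 h at 37 C; compounds in DMSO added by pin tool (agonist mode). Intracellular calcium flux read as kinetic fluorescence on FDSS over 2 min at 1 s intervals.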

[9] = target: Muscarinic acetylcholine receptor M1 (Homo sapiens) (UniProt P11229); experiment: Cholinergic receptor muscarinic 1 (CHRM1) small molecule antagonists, cell-based qHTS assay (AID 1963588); further: nearly all actives have a fitted effect of over 40% in size
Method in brief: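 Compounds were tested at 15 concentrations in three independent runs. Dye-loaded CHRM1-CHO cells were exposed 5 min at room temperature before stimulation by acetylcholine added at 50nM. Intracellular calcium was read kinetically on FDSS for 3 min.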

[10] = target: Muscarinic acetylcholine receptor M1 (Homo sapiens) (UniProt P11229); experiment: Cholinergic receptor muscarinic 1 (CHRM1) small molecule agonists, cell-based qHTS assay (AID 1963589); further: nearly all actives have a fitted effect of over 35% in size
Method in brief: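 Agonist-mode calcium-flux screen: compounds at 15 concentrations, three independent runs, were pin-transferred onto dye-loaded human CHRM1-CHO cells. Fluorescence was then recorded kinetically every second over minutes.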

[11] = cAMP Responsive Elements (CRE) small molecule agonists, cell-based qHTS assay (AID 1963590)
Method in brief: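 Agonist mode: compound added to CRE-bla HEK 293T cells (2,000/well, 18 h after plating) for 3 h at 37 C/5% CO2. Reporter activity detected via FRET beta-lactamase substrate, 2 h room-temperature loading.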

[12] = cAMP Responsive Elements (CRE) small molecule antagonists, cell-based qHTS assay (AID 1963591; active means well fitted inhibition curve with a large enough effect in the signal ratio in the repeat runs, not every such curve was filed as active; the % refers to the signal ratio)
Method in brief: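 Antagonist mode: compounds are added alongside the adenylyl cyclase activator NKH477 (0.25 uM final) to CRE-bla HEK293T cells for 3 h. LiveBLAzer FRET substrate, 2 h at room temperature, reports bla expression.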

[13] = target: Beta-2 adrenergic receptor (Homo sapiens) (UniProt P07550); experiment: Adrenergic beta2 receptor (ADRB2) small molecule antagonists, cell-based qHTS assay (AID 1963592); further: series mostly up to about 92 µM; nearly all actives have a fitted effect of over 50% in size
Method in brief: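 Assay format: CHO-ADRB2 cells, 18-20hr seeding at 37C/5% CO2, then compound plus 1nM isoproterenol agonist mix for 0.5hr RT. Homogeneous time-resolved fluorescence cAMP detection after 1hr, expressed as 665/615 nm ratio.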

[14] = target: D(2) dopamine receptor (Homo sapiens) (UniProt P14416); experiment: Dopamine D2 receptor (DRD2) small molecule agonists, cell-based qHTS assay (AID 1963594); further: nearly all actives have a fitted effect of over 35% in size
Method in brief: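 HEK293 cells stably expressing DRD2 were cultured 24 h at 37 C, then given Ro20-1724 (0.1 mM final) and compounds for 10 min at room temperature. NKH477 (200nM) was then added for 30 min. cAMP was read by HTRF.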

[15] = target: D(2) dopamine receptor (Homo sapiens) (UniProt P14416); experiment: Dopamine D2 receptor (DRD2) small molecule antagonists, cell-based qHTS assay (AID 1963595; active means well fitted inhibition curve with a large enough effect in the signal ratio in the repeat runs, with a control signal flat; the % refers to the signal ratio; further: potency means the concentration at half of the fitted maximal effect)
Method in brief: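 Cells were plated and grown for 24 h at 37 °C. Ro20-1724 (0.1 mM final) went in first, then compound for 10 min. NKH477 (200 nM) with quinpirole (12 nM) followed for 30 min at RT, then HTRF detection reagents for 1 h.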

[16] = p53 small molecule agonists, cell-based qHTS assay (AID 1963582; active means well fitted activation curve with a large enough effect in the signal ratio in the repeat runs, not every such curve was filed as active; the % refers to the signal ratio)
Method in brief: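 Read-out is beta-lactamase FRET fluorescence after 2 h at room temperature with LiveBLAzer B/G substrate. p53 response element-bla cells were treated 16 h at 37 C with compounds in DMSO, added 5 h after seeding.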

[17] = target: Beta-2 adrenergic receptor (Homo sapiens) (UniProt P07550); experiment: Adrenergic beta2 receptor (ADRB2) small molecule agonists, cell-based qHTS assay (AID 1963593);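 further: CHO cells stably overexpressing human ADRB2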
Method in brief: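 CHO cells stably over-expressing ADRB2 were plated overnight at 37C, then dosed with compounds plus a stimulation mix containing 100uM IBMX and 25uM Ro-20-1724 for 0.5hr at room temperature. cAMP was measured by HTRF competition, 1hr.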

[18] = p53 small molecule agonists, cell-based qHTS assay with rat liver microsomes: qHTS cell viability counter screen (AID 1963580); further: nearly all actives have a fitted effect of over 45% in size
Method in brief: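 Luminescent ATP readout (CellTiter-Glo, 30 min at room temperature) reports viability of p53RE-bla HCT-116 cells after 16 h at 37 C with test compounds under metabolic activation by rat liver microsomes and NADPH at 0.5 mg/mL final each.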

[19] = p53 small molecule agonists, cell-based qHTS assay with human liver microsomes (AID 1963577);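 further: p53 response element beta-lactamase reporter cells with liver microsomes plus NADPH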
Method in brief: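 In this qHTS, p53 response-element beta-lactamase cells receive test compound together with a microsome/NADPH activating system (0.5 mg/mL final each) and are incubated 16 h at 37 C before LiveBLAzer fluorescence detection.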

[20] = p53 small molecule agonists, cell-based qHTS assay with rat liver microsomes (AID 1963578)
Method in brief: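 Agonist mode in p53RE-bla reporter cells, with compounds co-incubated 16 h at 37 C alongside 0.5 mg/mL rat liver microsomes and 0.5 mg/mL NADPH (final), followed by a 2 h LiveBLAzer detection step.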

Measured: Potency

Chain of 5-hydroxytryptamine receptor 2A (Homo sapiens) (P28223 whole entry, looked up): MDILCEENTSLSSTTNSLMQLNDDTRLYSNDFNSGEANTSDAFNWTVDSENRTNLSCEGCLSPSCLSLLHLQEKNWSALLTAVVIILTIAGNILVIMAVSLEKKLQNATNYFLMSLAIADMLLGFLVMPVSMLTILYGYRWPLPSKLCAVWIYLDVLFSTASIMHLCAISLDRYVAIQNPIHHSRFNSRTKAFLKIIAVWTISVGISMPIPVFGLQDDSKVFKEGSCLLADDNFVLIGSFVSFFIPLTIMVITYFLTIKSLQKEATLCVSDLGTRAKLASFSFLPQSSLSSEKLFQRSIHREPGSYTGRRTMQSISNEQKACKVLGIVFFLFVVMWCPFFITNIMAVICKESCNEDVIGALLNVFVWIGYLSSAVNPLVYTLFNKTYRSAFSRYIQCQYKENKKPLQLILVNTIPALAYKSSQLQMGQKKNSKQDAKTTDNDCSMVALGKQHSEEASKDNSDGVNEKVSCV
Chain of Beta-2 adrenergic receptor (Homo sapiens) (P07550 whole entry, looked up): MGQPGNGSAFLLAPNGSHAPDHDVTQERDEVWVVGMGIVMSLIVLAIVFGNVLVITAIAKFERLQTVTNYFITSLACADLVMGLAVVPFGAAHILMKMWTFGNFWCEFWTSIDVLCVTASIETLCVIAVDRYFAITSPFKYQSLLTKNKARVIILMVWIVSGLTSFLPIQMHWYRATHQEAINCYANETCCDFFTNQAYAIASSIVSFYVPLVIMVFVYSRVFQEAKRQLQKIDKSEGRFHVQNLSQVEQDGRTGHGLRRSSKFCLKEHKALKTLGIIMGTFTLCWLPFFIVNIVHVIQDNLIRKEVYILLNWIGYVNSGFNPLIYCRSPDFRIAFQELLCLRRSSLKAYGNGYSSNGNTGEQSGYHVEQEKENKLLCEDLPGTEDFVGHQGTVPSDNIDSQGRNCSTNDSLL
Chain of D(2) dopamine receptor (Homo sapiens) (P14416 whole entry, looked up): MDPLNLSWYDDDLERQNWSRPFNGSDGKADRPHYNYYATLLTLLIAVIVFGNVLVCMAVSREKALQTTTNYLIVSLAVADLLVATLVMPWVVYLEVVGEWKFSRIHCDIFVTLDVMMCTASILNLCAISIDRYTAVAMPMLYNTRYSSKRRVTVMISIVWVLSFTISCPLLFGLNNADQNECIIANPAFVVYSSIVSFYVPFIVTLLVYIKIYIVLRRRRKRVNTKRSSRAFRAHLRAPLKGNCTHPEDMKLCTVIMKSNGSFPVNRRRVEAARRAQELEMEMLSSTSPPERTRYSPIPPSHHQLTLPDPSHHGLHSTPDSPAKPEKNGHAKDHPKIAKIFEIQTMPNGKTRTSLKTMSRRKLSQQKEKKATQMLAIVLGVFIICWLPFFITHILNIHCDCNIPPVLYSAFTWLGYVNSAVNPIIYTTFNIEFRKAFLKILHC
Chain of Gonadotropin-releasing hormone receptor (Homo sapiens) (P30968 whole entry, looked up): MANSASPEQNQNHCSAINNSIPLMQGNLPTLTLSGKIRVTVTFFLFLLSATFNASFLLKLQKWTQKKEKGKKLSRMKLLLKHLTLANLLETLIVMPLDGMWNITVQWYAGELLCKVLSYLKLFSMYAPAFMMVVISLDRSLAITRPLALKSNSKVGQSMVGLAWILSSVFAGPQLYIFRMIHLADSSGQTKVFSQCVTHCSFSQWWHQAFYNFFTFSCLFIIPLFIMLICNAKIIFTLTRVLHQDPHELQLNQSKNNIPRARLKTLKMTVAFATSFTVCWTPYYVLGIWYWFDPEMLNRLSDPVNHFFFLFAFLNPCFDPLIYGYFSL
Chain of Muscarinic acetylcholine receptor M1 (Homo sapiens) (P11229 whole entry, looked up): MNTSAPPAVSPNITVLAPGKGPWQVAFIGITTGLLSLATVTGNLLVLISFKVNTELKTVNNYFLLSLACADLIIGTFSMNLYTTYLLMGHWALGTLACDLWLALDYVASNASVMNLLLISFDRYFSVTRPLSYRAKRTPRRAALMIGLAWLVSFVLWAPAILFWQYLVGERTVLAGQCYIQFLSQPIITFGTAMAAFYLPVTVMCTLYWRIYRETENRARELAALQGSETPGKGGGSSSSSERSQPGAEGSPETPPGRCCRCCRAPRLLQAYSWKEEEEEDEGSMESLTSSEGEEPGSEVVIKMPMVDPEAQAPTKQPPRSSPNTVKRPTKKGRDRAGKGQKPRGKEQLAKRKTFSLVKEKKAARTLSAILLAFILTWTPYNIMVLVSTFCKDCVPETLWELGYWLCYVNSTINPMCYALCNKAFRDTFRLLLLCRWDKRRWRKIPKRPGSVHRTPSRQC
Chain of KiSS-1 receptor (Homo sapiens) (Q969F8 whole entry, looked up): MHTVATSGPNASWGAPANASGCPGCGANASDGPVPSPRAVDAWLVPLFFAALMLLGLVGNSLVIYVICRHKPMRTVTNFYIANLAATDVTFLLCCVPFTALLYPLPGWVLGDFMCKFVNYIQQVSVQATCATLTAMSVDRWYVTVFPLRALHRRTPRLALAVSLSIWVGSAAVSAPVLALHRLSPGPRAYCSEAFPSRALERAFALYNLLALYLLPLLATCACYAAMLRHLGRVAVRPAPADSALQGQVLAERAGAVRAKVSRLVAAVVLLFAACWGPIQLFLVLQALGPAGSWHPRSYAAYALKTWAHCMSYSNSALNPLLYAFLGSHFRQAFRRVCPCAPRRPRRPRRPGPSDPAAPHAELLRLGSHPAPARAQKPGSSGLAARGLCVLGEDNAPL

C=O
not listed: [16] | [17] | [18] | [19] | [20]
inactive: all other assays above

O=[N+]([O-])c1ccc(O)c2ncccc12
not listed: [5] | [12] | [18] | [19] | [20]
inactive: all other assays above

Cc1nc2c([nH]1)c(=O)n(C)c(=O)n2Cc1ccco1
not listed: [7] | [11] | [14] | [16] | [17] | [19] | [20]
inactive: all other assays above

COc1ccc(Cc2cnc(N)nc2N)cc1OC
not listed: [6] | [12] | [16] | [19] | [20]
inactive: all other assays above

CCN(CC)c1ccc(N=Nc2ccccc2)cc1
not listed: [4] | [11]
inactive: all other assays above

CC(=O)OCC(=O)[C@@]1(O)CC[C@H]2[C@@H]3CCC4=CC(=O)CC[C@]4(C)[C@H]3C(=O)C[C@@]21C
inactive: [1] | [2] | [3] | [4] | [5] | [6] | [11] | [12] | [13] | [14] | [15]

CC(C)(C)C1CCCCC1=O (stereo not given)
not listed: [6] | [9] | [15] | [16] | [17] | [19] | [20]
inactive: all other assays above

CCCCCCCCCCCCCC[P+](CCCC)(CCCC)CCCC (tested in a mixture with another compound)
inactive: [2] | [3] | [4] | [5] | [8] | [10] | [13] | [17] | [14]
active: [1] 10.9 µM | [6] 16.3 µM | [15] 27.5 µM

CC(C)O
not listed: [11] | [12] | [16] | [17] | [18] | [19] | [20]
inactive: all other assays above
